Measurements published in the supplement of paper PMC4466140.

Assays:
Experiment in all cases: SPOT peptide array binding signal intensity (averaged, normalized) (arbitrary units (background-subtracted, floor 0; scale differs between SH3 domains)); higher = stronger binding of the SH3 domain to the peptide
AgAbp1 = biological target: AgAbp1
How it was run: (§1)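 Spot intensities were captured after detection with anti-GST antibody, an HRP-linked anti-mouse secondary and luminol, and quantified with Genespotter. The probes were GST-fused SH3 domains from four yeast species, produced in E. coli BL21(DE3), purified on glutathione Sepharose and incubated at 10 μg/ml overnight at 4°C on cellulose-bound synthetic 15-mer peptides with cysteines replaced by serines. Binding signal is the normalized, background-subtracted spot intensity averaged over replicates, and its arbitrary units differ between domains.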

AgBbc1 = biological target: AgBbc1
How it was run: as §1

AgBem1-D1 = biological target: AgBem1-D1
How it was run: as §1

AgBzz1-D1 = biological target: AgBzz1-D1
How it was run: as §1

AgBzz1-D2 = biological target: AgBzz1-D2
How it was run: as §1

AgCyk3 = biological target: AgCyk3
How it was run: as §1

AgFus1 = biological target: AgFus1
How it was run: as §1

AgHof1 = biological target: AgHof1
How it was run: as §1

AgHse1 = biological target: AgHse1
How it was run: as §1

AgLsb1 = biological target: AgLsb1
How it was run: as §1

AgLsb4 = biological target: AgLsb4
How it was run: as §1

AgMyo5 = biological target: AgMyo5
How it was run: as §1

AgNbp2 = biological target: AgNbp2
How it was run: as §1

AgRvs167 = biological target: AgRvs167
How it was run: as §1

AgSho1 = biological target: AgSho1
How it was run: as §1

AgSla1-D1-D2 = biological target: AgSla1-D1-D2
How it was run: as §1

AgSla1-D3 = biological target: AgSla1-D3
How it was run: as §1

CaAbp1-D1 = biological target: CaAbp1-D1
How it was run: as §1

CaAbp1-D2 = biological target: CaAbp1-D2
How it was run: as §1

CaBbc1 = biological target: CaBbc1
How it was run: as §1

CaBem1-D1 = biological target: CaBem1-D1
How it was run: as §1

CaBzz1-D1 = biological target: CaBzz1-D1
How it was run: as §1

CaBzz1-D2 = biological target: CaBzz1-D2
How it was run: as §1

CaCyk3 = biological target: CaCyk3
How it was run: as §1

CaFus1 = biological target: CaFus1
How it was run: as §1

CaHof1 = biological target: CaHof1
How it was run: as §1

CaHse1 = biological target: CaHse1
How it was run: as §1

CaLsb1 = biological target: CaLsb1
How it was run: as §1

CaLsb4 = biological target: CaLsb4
How it was run: as §1

CaMyo5 = biological target: CaMyo5
How it was run: as §1

CaNbp2 = biological target: CaNbp2
How it was run: as §1

CaRvs167 = biological target: CaRvs167
How it was run: as §1

CaRvs167-3 = biological target: CaRvs167-3
How it was run: as §1

CaSho1 = biological target: CaSho1
How it was run: as §1

CaSla1-D1-D2 = biological target: CaSla1-D1-D2
How it was run: as §1

CaSla1-D3 = biological target: CaSla1-D3
How it was run: as §1

ScAbp1 = biological target: ScAbp1
How it was run: as §1

ScBbc1 = biological target: ScBbc1
How it was run: as §1

ScBem1-D1 = biological target: ScBem1-D1
How it was run: as §1

ScBzz1-D1 = biological target: ScBzz1-D1
How it was run: as §1

ScBzz1-D2 = biological target: ScBzz1-D2
How it was run: as §1

ScCyk3 = biological target: ScCyk3
How it was run: as §1

ScFus1 = biological target: ScFus1
How it was run: as §1

ScHof1 = biological target: ScHof1
How it was run: as §1

ScHse1 = biological target: ScHse1
How it was run: as §1

ScLsb1 = biological target: ScLsb1
How it was run: as §1

ScLsb2 = biological target: ScLsb2
How it was run: as §1

ScLsb3 = biological target: ScLsb3
How it was run: as §1

ScLsb4 = biological target: ScLsb4
How it was run: as §1

ScMyo3 = biological target: ScMyo3
How it was run: as §1

ScMyo5 = biological target: ScMyo5
How it was run: as §1

ScNbp2 = biological target: ScNbp2
How it was run: as §1

ScPex13 = biological target: ScPex13
How it was run: as §1

ScRvs167 = biological target: ScRvs167
How it was run: as §1

ScSho1 = biological target: ScSho1
How it was run: as §1

ScSla1-D1-D2 = biological target: ScSla1-D1-D2
How it was run: as §1

ScSla1-D3 = biological target: ScSla1-D3
How it was run: as §1

SpAbp1-D1 = biological target: SpAbp1-D1
How it was run: as §1

SpBbc1 = biological target: SpBbc1
How it was run: as §1

SpBzz1-D1 = biological target: SpBzz1-D1
How it was run: as §1

SpBzz1-D2 = biological target: SpBzz1-D2
How it was run: as §1

SpCyk3 = biological target: SpCyk3
How it was run: as §1

SpHof1 = biological target: SpHof1
How it was run: as §1

SpHof1-2 = biological target: SpHof1-2
How it was run: as §1

SpHof1-3 = biological target: SpHof1-3
How it was run: as §1

SpHse1 = biological target: SpHse1
How it was run: as §1

SpLsb1 = biological target: SpLsb1
How it was run: as §1

SpLsb4 = biological target: SpLsb4
How it was run: as §1

SpMyo1 = biological target: SpMyo1
How it was run: as §1

SpNbp2 = biological target: SpNbp2
How it was run: as §1

SpPex13 = biological target: SpPex13
How it was run: as §1

SpRvs167 = biological target: SpRvs167
How it was run: as §1

SpSla1-D1-D2 = biological target: SpSla1-D1-D2
How it was run: as §1

SpSla1-D3 = biological target: SpSla1-D3
How it was run: as §1

## TTNRGPPPLPPRANV
AgAbp1
  SPOT peptide array binding signal intensity: 2
AgBbc1
  SPOT peptide array binding signal intensity: 301
AgBem1-D1
  SPOT peptide array binding signal intensity: 53.5
AgBzz1-D1
  SPOT peptide array binding signal intensity: 385
AgBzz1-D2
  SPOT peptide array binding signal intensity: 144
AgCyk3
  SPOT peptide array binding signal intensity: 6
AgFus1
  SPOT peptide array binding signal intensity: ≤ 0
AgHof1
  SPOT peptide array binding signal intensity: 398
AgHse1
  SPOT peptide array binding signal intensity: 35.5
AgLsb1
  SPOT peptide array binding signal intensity: 513
AgLsb4
  SPOT peptide array binding signal intensity: 4310
AgMyo5
  SPOT peptide array binding signal intensity: 394
AgNbp2
  SPOT peptide array binding signal intensity: 4.5
AgRvs167
  SPOT peptide array binding signal intensity: 1710
AgSho1
  SPOT peptide array binding signal intensity: ≤ 0
AgSla1-D1-D2
  SPOT peptide array binding signal intensity: ≤ 0
AgSla1-D3
  SPOT peptide array binding signal intensity: 4
CaAbp1-D1
  SPOT peptide array binding signal intensity: 19
CaAbp1-D2
  SPOT peptide array binding signal intensity: ≤ 0
CaBbc1
  SPOT peptide array binding signal intensity: 590
CaBem1-D1
  SPOT peptide array binding signal intensity: 28
CaBzz1-D1
  SPOT peptide array binding signal intensity: 6090
CaBzz1-D2
  SPOT peptide array binding signal intensity: 2120
CaCyk3
  SPOT peptide array binding signal intensity: 10.5
CaFus1
  SPOT peptide array binding signal intensity: 22.5
CaHof1
  SPOT peptide array binding signal intensity: 101
CaHse1
  SPOT peptide array binding signal intensity: 73
CaLsb1
  SPOT peptide array binding signal intensity: 9
CaLsb4
  SPOT peptide array binding signal intensity: 4530
CaMyo5
  SPOT peptide array binding signal intensity: 6.25
CaNbp2
  SPOT peptide array binding signal intensity: 35
CaRvs167
  SPOT peptide array binding signal intensity: 1980
CaRvs167-3
  SPOT peptide array binding signal intensity: ≤ 0
CaSho1
  SPOT peptide array binding signal intensity: 0.5
CaSla1-D1-D2
  SPOT peptide array binding signal intensity: 436
CaSla1-D3
  SPOT peptide array binding signal intensity: 1.5
ScAbp1
  SPOT peptide array binding signal intensity: 12
ScBbc1
  SPOT peptide array binding signal intensity: 74
ScBem1-D1
  SPOT peptide array binding signal intensity: 6
ScBzz1-D1
  SPOT peptide array binding signal intensity: 144
ScBzz1-D2
  SPOT peptide array binding signal intensity: 8
ScCyk3
  SPOT peptide array binding signal intensity: 1
ScFus1
  SPOT peptide array binding signal intensity: ≤ 0
ScHof1
  SPOT peptide array binding signal intensity: 272
ScHse1
  SPOT peptide array binding signal intensity: 21.5
ScLsb1
  SPOT peptide array binding signal intensity: 576
ScLsb2
  SPOT peptide array binding signal intensity: 583
ScLsb3
  SPOT peptide array binding signal intensity: 6820
ScLsb4
  SPOT peptide array binding signal intensity: 3960
ScMyo3
  SPOT peptide array binding signal intensity: 492
ScMyo5
  SPOT peptide array binding signal intensity: 277
ScNbp2
  SPOT peptide array binding signal intensity: 43
ScPex13
  SPOT peptide array binding signal intensity: 2050
ScRvs167
  SPOT peptide array binding signal intensity: 2870
ScSho1
  SPOT peptide array binding signal intensity: 128
ScSla1-D1-D2
  SPOT peptide array binding signal intensity: 255
ScSla1-D3
  SPOT peptide array binding signal intensity: 15.2
SpAbp1-D1
  SPOT peptide array binding signal intensity: 41.5
SpBbc1
  SPOT peptide array binding signal intensity: 106
SpBzz1-D1
  SPOT peptide array binding signal intensity: 3230
SpBzz1-D2
  SPOT peptide array binding signal intensity: 11
SpCyk3
  SPOT peptide array binding signal intensity: 16
SpHof1
  SPOT peptide array binding signal intensity: 15.2
SpHof1-2
  SPOT peptide array binding signal intensity: 42.8
SpHof1-3
  SPOT peptide array binding signal intensity: 344
SpHse1
  SPOT peptide array binding signal intensity: ≤ 0
SpLsb1
  SPOT peptide array binding signal intensity: 1680
SpLsb4
  SPOT peptide array binding signal intensity: 4080
SpMyo1
  SPOT peptide array binding signal intensity: 853
SpNbp2
  SPOT peptide array binding signal intensity: ≤ 0
SpPex13
  SPOT peptide array binding signal intensity: 7
SpRvs167
  SPOT peptide array binding signal intensity: 2550
SpSla1-D1-D2
  SPOT peptide array binding signal intensity: 1
SpSla1-D3
  SPOT peptide array binding signal intensity: ≤ 0

## GKFIPSRPAPKPPSS
AgAbp1
  SPOT peptide array binding signal intensity: 978
AgBbc1
  SPOT peptide array binding signal intensity: 1050
AgBem1-D1
  SPOT peptide array binding signal intensity: 328
AgBzz1-D1
  SPOT peptide array binding signal intensity: 46
AgBzz1-D2
  SPOT peptide array binding signal intensity: 37
AgCyk3
  SPOT peptide array binding signal intensity: 2
AgFus1
  SPOT peptide array binding signal intensity: ≤ 0
AgHof1
  SPOT peptide array binding signal intensity: 51.8
AgHse1
  SPOT peptide array binding signal intensity: 8
AgLsb1
  SPOT peptide array binding signal intensity: 218
AgLsb4
  SPOT peptide array binding signal intensity: 19
AgMyo5
  SPOT peptide array binding signal intensity: 1850
AgNbp2
  SPOT peptide array binding signal intensity: 4160
AgRvs167
  SPOT peptide array binding signal intensity: 2.83
AgSho1
  SPOT peptide array binding signal intensity: 17
AgSla1-D1-D2
  SPOT peptide array binding signal intensity: 35
AgSla1-D3
  SPOT peptide array binding signal intensity: 9.25
CaAbp1-D1
  SPOT peptide array binding signal intensity: 922
CaAbp1-D2
  SPOT peptide array binding signal intensity: 764
CaBbc1
  SPOT peptide array binding signal intensity: 1370
CaBem1-D1
  SPOT peptide array binding signal intensity: 2020
CaBzz1-D1
  SPOT peptide array binding signal intensity: 1860
CaBzz1-D2
  SPOT peptide array binding signal intensity: 808
CaCyk3
  SPOT peptide array binding signal intensity: 88.5
CaFus1
  SPOT peptide array binding signal intensity: 54.5
CaHof1
  SPOT peptide array binding signal intensity: 0.5
CaHse1
  SPOT peptide array binding signal intensity: ≤ 0
CaLsb1
  SPOT peptide array binding signal intensity: ≤ 0
CaLsb4
  SPOT peptide array binding signal intensity: 53
CaMyo5
  SPOT peptide array binding signal intensity: 24
